From PubChem BioAssay (NCI)
Compounds without any hit were thinned out: in the full panel of roughly 83,000, 20% have a hit.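 Cells were grown in 96-well plates and exposed to the test compound at a single concentration for 48 hours; results are reported as percent growth, with values below 10 considered active.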 Unmarked numbers belong to inactive results. Active and inactive are the calls of the source.

Experiments:
Test in all cases: NCI-60 one-dose screen, 48 h (100 = growth as untreated, 0 = no growth, -100 = all killed)
Settings in all cases: 10 µM unless noted
[1] = tested on: NCI-H23 lung
[2] = tested on: NCI-H226 lung
[3] = tested on: NCI-H322M lung
[4] = tested on: HOP-62 NSCLC
[5] = tested on: NCI-H460 lung
[6] = tested on: HOP-92 NSCLC
[7] = tested on: NCI-H522 lung
[8] = tested on: A549/ATCC NSCLC
[9] = tested on: 786-0 renal
[10] = tested on: COLO 205 colon
[11] = tested on: DU-145 prostate
[12] = tested on: K-562 leukemia
[13] = tested on: MALME-3M melanoma
[14] = tested on: MDA-MB-231 breast
[15] = tested on: RXF 393 renal
[16] = tested on: SF-268 CNS
[17] = tested on: SF-295 CNS
[18] = tested on: SF-539 CNS
[19] = tested on: UACC-257 melanoma
[20] = tested on: M14 melanoma

SMILES	growth [1]	growth [2]	growth [3]	growth [4]	growth [5]	growth [6]	growth [7]	growth [8]	growth [9]	growth [10]	growth [11]	growth [12]	growth [13]	growth [14]	growth [15]	growth [16]	growth [17]	growth [18]	growth [19]	growth [20]
C[C@H]1[C@H](C)CC[C@]2(C(=O)OCCCC[P+](c3ccccc3)(c3ccccc3)c3ccccc3)CC[C@]3(C)C(=CC[C@@H]4[C@@]5(C)CC[C@H](OC(=O)C(Cl)Cl)C(C)(C)[C@@H]5CC[C@]43C)[C@H]12	-48.3% (active)	-78.8% (active)	-10.6% (active)	-65% (active)	-83.8% (active)	-70.1% (active)	-55% (active)	-41.9% (active)	-83.5% (active)	-84.9% (active)	-35.2% (active)	-57.4% (active)	-85.2% (active)	-68.8% (active)	-91.4% (active)	-31.8% (active)	-77.9% (active)	-78.8% (active)	-78.9% (active)	-82.7% (active)
COc1ccc2nc3nc4ccc[nH]c4cc3c2c1	73.9%	91.6%	87.6%	87.9%	73.7%	122%	84.4%	91.2%	86.2%	97.9%	88.3%	99.6%	90%	98%	101%	84.5%	112%	94%	115%	101%
O=C(Nc1ccc(S(=O)(=O)NC2CCCCCC2)cc1)C(c1ccccc1)S(=O)(=O)c1ccc(F)cc1 (stereo not given)	9.28% (active)	-21.5% (active)	17.1%	-17.4% (active)	1.37% (active)	-12.2% (active)	-16% (active)	-12.4% (active)	20.4%	-18% (active)	9.51% (active)	7.42% (active)	-4.32% (active)	13.8%	-33.6% (active)	24.3%	-13.8% (active)	9.02% (active)	-24.6% (active)	2.29% (active)
COC(=O)c1ccc2c(c1)NC(=O)[C@@H]1CCCN21	88.6%	98.5%	99.3%	85.7%	106%	87.5%	70%	98.2%	97.8%	108%	106%	96.7%	105%	97.3%	106%	94.7%	100%	93.8%	98.3%	102%
CN(C)C1=NCCN1	99.3%	99.4%	105%	107%	110%	74.8%	73.4%	90%	89.6%	111%	108%	95.6%	97.2%	105%	108%	104%	101%	104%	103%	95.7%
C#CCOC(=O)[C@]1(C)CCC[C@]2(C)[C@H]3C[C@H]4C(C(C)C)=C[C@]3(CC[C@H]21)[C@@H]1C(=O)CCC(=O)[C@@H]14	84.1%	85.9%	102%	80.1%	90.9%	54%	63.7%	76.9%	88.5%	105%	102%	77.2%	110%	74.6%	86%	99.2%	83.7%	84%	92.3%	91.9%
COc1ccc2c(c1)OC13Oc4cc(OC)ccc4C=C1CCCCC3=C2	91.6%	88.4%	105%	99.3%	94.4%	80.7%	66.2%	73.8%	87.2%	101%	104%	88.7%	97.9%	93.8%	87.5%	90.7%	96.8%	98.4%	78.6%	90.4%
O=C(CN1N=C(c2ccc(F)cc2)CCC1=O)Nc1nccs1	103%	110%	100%	98.9%	97.7%	86.6%	83.2%	77.8%	103%	113%	118%	92.6%	105%	109%	110%	99.9%	97.3%	98.1%	92.8%	102%
Cc1c(Cl)cccc1NC(=O)c1sc2nc3c(cc2c1N)CCCCC3	48%	71.6%	49.8%	43.2%	16.4%	37.8%	10%	34.5%	32.1%	9.8% (active)	15.6%	8.36% (active)	68.9%	48.4%	22.8%	54.2%	32%	13.9%	67%	2.84% (active)
CCOc1ccccc1C(=O)/C=C/c1cc2ccccc2[nH]c1=O	-55.2% (active)	8.19% (active)	-2.24% (active)	-33.5% (active)	-4.96% (active)	0.541% (active)	-38.6% (active)	16.8%	-21.7% (active)	-50.8% (active)	-37% (active)	5.07% (active)	-39% (active)	-52.8% (active)	-69.4% (active)	-10.8% (active)	1.85% (active)	-29.9% (active)	-9.05% (active)	-20.4% (active)
CC(/C=C/c1ccccc1)=N/NC(=O)c1ccncc1	98.2%	104%	99.7%	103%	102%	77.8%	92.9%	93.4%	103%	119%	112%	100%	89.5%	105%	113%	102%	109%	105%	89.8%	101%
CCOC(=O)c1ccc(Nc2ncnc3ccc(NC(=O)c4ccccc4)cc23)cc1	83.7%	78.2%	95.6%	98.8%	95.5%	86.4%	73.3%	91.5%	86.8%	104%	105%	71.9%	109%	98.2%	80.7%	91.3%	95.3%	101%	103%	93.8%
CCN1CCN(Cc2ccc(NC(=O)c3cccc(C#Cc4cccc5[nH]nc(N)c45)c3)cc2C(F)(F)F)CC1	-42.9% (active)	16.6%	-49.6% (active)	-76.4% (active)	-72.2% (active)	-62.7% (active)	-84.7% (active)	-91.2% (active)	-81.6% (active)	-76.2% (active)	-70% (active)	-43.8% (active)	-71.4% (active)	-85% (active)	-92% (active)	-41.5% (active)	-88.4% (active)	-98% (active)	-75.7% (active)	-83.5% (active)
COc1cc2c(cc1OC)C(Sc1ccc(Cl)cc1)c1c(nc(N)c(C#N)c1N)O2 (stereo not given)	-20.2% (active)	16.2%	42.1%	63%	-55% (active)	20.1%	-67.6% (active)	44.1%	-17.1% (active)	-65.6% (active)	5.73% (active)	0.964% (active)	-28.6% (active)	-20.1% (active)	-65.4% (active)	35.7%	43.8%	-21.9% (active)	22.5%	-21.2% (active)
